According to article PMC11006913:
Substitutions are numbered along the chain they refer to.

Assays:
Test in all cases: PBM; 200 nM protein, PBS
Settings in all cases: dsDNA, one strand shown
HOXB6 = HOXB6 (Homo sapiens, UniProt P17509 132-218)
HOXA7 [1] = target: HOXA7 (Homo sapiens, UniProt P31268 116-202)
HOXA7 [2] = target: HOXA7 (Homo sapiens, UniProt P31268 116-202, W177C)
PAX4 [3] = target: T1, PAX4 (Homo sapiens, UniProt O43316 9-242, R200K)
T1 sequence: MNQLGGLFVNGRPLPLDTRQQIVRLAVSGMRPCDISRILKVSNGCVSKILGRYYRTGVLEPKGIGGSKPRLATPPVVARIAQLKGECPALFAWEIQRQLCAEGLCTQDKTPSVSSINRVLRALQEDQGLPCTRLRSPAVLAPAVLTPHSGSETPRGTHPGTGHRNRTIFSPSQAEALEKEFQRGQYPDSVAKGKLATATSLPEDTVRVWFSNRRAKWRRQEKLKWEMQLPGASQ

PAX4 [4] = target: T2, PAX4 (Homo sapiens, UniProt O43316 9-242)
T2 sequence: T1 sequence with K192R

PAX4 [5] = target: T3, PAX4 (Homo sapiens, UniProt O43316 9-242, R200Q)
T3 sequence: T1 sequence with K192Q

PAX4 [6] = target: T4, PAX4 (Homo sapiens, UniProt O43316 9-242, F177Y)
T4 sequence: T1 sequence with F169Y, K192R

PAX4 [7] = target: T5, PAX4 (Homo sapiens, UniProt O43316 9-242, R227W)
T5 sequence: T1 sequence with K192R, R219W

ALX4 [8] = target: ALX4 (Homo sapiens, UniProt Q9H161 200-286)
Sequence of ALX4 (Homo sapiens, UniProt Q9H161 200-286) (Q9H161 200-286): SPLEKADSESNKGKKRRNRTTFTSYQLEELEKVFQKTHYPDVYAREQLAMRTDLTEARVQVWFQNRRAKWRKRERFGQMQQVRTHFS

ALX4 [9] = target: ALX4 (Homo sapiens, UniProt Q9H161 200-286, Q225E)
Sequence of ALX4 (Homo sapiens, UniProt Q9H161 200-286, Q225E) (Q9H161 200-286 Q225E): as the sequence (Q9H161 200-286) above, with Q26E counted along it

MSX2 [10] = target: MSX2 (Homo sapiens, UniProt P35548 130-214, R199I)
Sequence of MSX2 (Homo sapiens, UniProt P35548 130-214, R199I) (P35548 130-214 R199I): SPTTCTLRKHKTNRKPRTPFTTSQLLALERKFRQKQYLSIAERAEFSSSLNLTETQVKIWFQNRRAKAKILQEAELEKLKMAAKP

ALX1 [11] = target: ALX1 (Homo sapiens, UniProt Q15699 118-204, L144V)
Sequence of ALX1 (Homo sapiens, UniProt Q15699 118-204, L144V) (Q15699 118-204 L144V): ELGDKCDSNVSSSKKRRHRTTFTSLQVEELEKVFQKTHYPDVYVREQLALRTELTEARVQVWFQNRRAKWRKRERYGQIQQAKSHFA

ALX1 [12] = target: ALX1 (Homo sapiens, UniProt Q15699 118-204, L144R)
Sequence of ALX1 (Homo sapiens, UniProt Q15699 118-204, L144R) (Q15699 118-204 L144R): as the sequence (Q15699 118-204 L144V) above, with V27R counted along it

MSX2 [13] = target: MSX2 (Homo sapiens, UniProt P35548 130-214)
Sequence of MSX2 (Homo sapiens, UniProt P35548 130-214) (P35548 130-214): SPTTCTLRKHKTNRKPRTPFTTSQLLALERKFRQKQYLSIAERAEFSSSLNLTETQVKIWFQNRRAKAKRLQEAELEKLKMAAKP

MSX2 [14] = target: MSX2 (Homo sapiens, UniProt P35548 130-214, F161Y)
Sequence of MSX2 (Homo sapiens, UniProt P35548 130-214, F161Y) (P35548 130-214 F161Y): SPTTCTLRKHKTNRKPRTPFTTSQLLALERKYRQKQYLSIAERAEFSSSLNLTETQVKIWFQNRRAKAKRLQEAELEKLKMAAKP

ALX1 [15] = target: ALX1 (Homo sapiens, UniProt Q15699 118-204)
Sequence of ALX1 (Homo sapiens, UniProt Q15699 118-204) (Q15699 118-204): as the sequence (Q15699 118-204 L144V) above, with V27L counted along it

HOXA4 [16] = target: HOXA4 (Homo sapiens, UniProt Q00056 201-287, W262R)
Sequence of HOXA4 (Homo sapiens, UniProt Q00056 201-287, W262R) (Q00056 201-287 W262R): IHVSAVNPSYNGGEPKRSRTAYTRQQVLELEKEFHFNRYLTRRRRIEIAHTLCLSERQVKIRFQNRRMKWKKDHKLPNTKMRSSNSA

HOXA4 [17] = target: HOXA4 (Homo sapiens, UniProt Q00056 201-287, R217L)
Sequence of HOXA4 (Homo sapiens, UniProt Q00056 201-287, R217L) (Q00056 201-287 R217L): as the sequence (Q00056 201-287 W262R) above, with R17L, R62W counted along it

HOXA4 [18] = target: HOXA4 (Homo sapiens, UniProt Q00056 201-287)
Sequence of HOXA4 (Homo sapiens, UniProt Q00056 201-287) (Q00056 201-287): as the sequence (Q00056 201-287 W262R) above, with R62W counted along it

HOXA4 [19] = target: HOXA4 (Homo sapiens, UniProt Q00056 201-287, W262F)
Sequence of HOXA4 (Homo sapiens, UniProt Q00056 201-287, W262F) (Q00056 201-287 W262F): as the sequence (Q00056 201-287 W262R) above, with R62F counted along it

Sequence of HOXA7 (Homo sapiens, UniProt P31268 116-202, W177C) (P31268 116-202 W177C): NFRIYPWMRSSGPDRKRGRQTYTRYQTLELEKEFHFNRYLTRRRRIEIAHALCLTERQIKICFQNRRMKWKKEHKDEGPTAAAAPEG
Sequence of HOXB6 (P17509 132-218): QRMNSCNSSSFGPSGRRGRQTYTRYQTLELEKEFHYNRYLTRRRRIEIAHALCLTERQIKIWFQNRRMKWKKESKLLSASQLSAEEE
Sequence of HOXA7 (Homo sapiens, UniProt P31268 116-202) (P31268 116-202): as the sequence (P31268 116-202 W177C) above, with C62W counted along it

In the case of CTGCGGAC, the binding signal (HOXB6) is reported as 8.8 upbm affinity estimate (log intensity, higher = more binding, comparable within an allelic series).

With GCACGCCC the binding signal (HOXA7 [1]) was 8.55 upbm affinity estimate (log intensity, higher = more binding, comparable within an allelic series) and the binding signal (HOXA7 [2]) was 8.44 upbm affinity estimate (log intensity, higher = more binding, comparable within an allelic series).

In the case of AGCGCAGG, the binding signal (HOXA7 [1]) is reported as 8.41 upbm affinity estimate (log intensity, higher = more binding, comparable within an allelic series) and the binding signal (HOXA7 [2]) is reported as 8.31 upbm affinity estimate (log intensity, higher = more binding, comparable within an allelic series).

With CGGCCTGC the binding signal (HOXA7 [1]) was 8.37 upbm affinity estimate (log intensity, higher = more binding, comparable within an allelic series) and the binding signal (HOXA7 [2]) was 8.26 upbm affinity estimate (log intensity, higher = more binding, comparable within an allelic series).

With CAGCGCCG the binding signal (PAX4 [3]) was 9.2 upbm affinity estimate (log intensity, higher = more binding, comparable within an allelic series), the binding signal (PAX4 [4]) was 9.2 upbm affinity estimate (log intensity, higher = more binding, comparable within an allelic series) and the binding signal (PAX4 [5]) was 9.26 upbm affinity estimate (log intensity, higher = more binding, comparable within an allelic series). For the same sequence, the binding signal (PAX4 [6]) was 9.21 upbm affinity estimate (log intensity, higher = more binding, comparable within an allelic series) and the binding signal (PAX4 [7]) was 9.19 upbm affinity estimate (log intensity, higher = more binding, comparable within an allelic series).

With CTCGGGCC the binding signal (HOXB6) was 8.82 upbm affinity estimate (log intensity, higher = more binding, comparable within an allelic series).

For CAGGCCCG, the binding signal (ALX4 [8]) was 8 upbm affinity estimate (log intensity, higher = more binding, comparable within an allelic series), the binding signal (ALX4 [9]) was 7.92 upbm affinity estimate (log intensity, higher = more binding, comparable within an allelic series) and the binding signal (MSX2 [10]) was 9.39 upbm affinity estimate (log intensity, higher = more binding, comparable within an allelic series). The binding signal (ALX1 [11]) was 6.27 upbm affinity estimate (log intensity, higher = more binding, comparable within an allelic series), the binding signal (ALX1 [12]) was 6.24 upbm affinity estimate (log intensity, higher = more binding, comparable within an allelic series) and the binding signal (MSX2 [13]) was 9.3 upbm affinity estimate (log intensity, higher = more binding, comparable within an allelic series). For the same sequence, the binding signal (MSX2 [14]) was 9.36 upbm affinity estimate (log intensity, higher = more binding, comparable within an allelic series) and the binding signal (ALX1 [15]) was 6.21 upbm affinity estimate (log intensity, higher = more binding, comparable within an allelic series).

With CCACCCGC the binding signal (MSX2 [10]) was 9.63 upbm affinity estimate (log intensity, higher = more binding, comparable within an allelic series), the binding signal (MSX2 [13]) was 9.57 upbm affinity estimate (log intensity, higher = more binding, comparable within an allelic series) and the binding signal (MSX2 [14]) was 9.69 upbm affinity estimate (log intensity, higher = more binding, comparable within an allelic series).

In the case of CGGGCCGC, the binding signal (ALX1 [11]) is reported as 6.4 upbm affinity estimate (log intensity, higher = more binding, comparable within an allelic series), the binding signal (ALX1 [12]) is reported as 6.44 upbm affinity estimate (log intensity, higher = more binding, comparable within an allelic series) and the binding signal (ALX1 [15]) is reported as 6.51 upbm affinity estimate (log intensity, higher = more binding, comparable within an allelic series).

With AGCCGGCT the binding signal (ALX1 [11]) was 6.54 upbm affinity estimate (log intensity, higher = more binding, comparable within an allelic series), the binding signal (ALX1 [12]) was 6.74 upbm affinity estimate (log intensity, higher = more binding, comparable within an allelic series) and the binding signal (ALX1 [15]) was 6.76 upbm affinity estimate (log intensity, higher = more binding, comparable within an allelic series).

With GGGGGCCA the binding signal (HOXA4 [16]) was 9.65 upbm affinity estimate (log intensity, higher = more binding, comparable within an allelic series), the binding signal (HOXA4 [17]) was 9.62 upbm affinity estimate (log intensity, higher = more binding, comparable within an allelic series) and the binding signal (HOXA4 [18]) was 9.83 upbm affinity estimate (log intensity, higher = more binding, comparable within an allelic series). The binding signal (HOXA4 [19]) was 9.79 upbm affinity estimate (log intensity, higher = more binding, comparable within an allelic series).

With CGCGTGGC the binding signal (MSX2 [10]) was 9.55 upbm affinity estimate (log intensity, higher = more binding, comparable within an allelic series), the binding signal (MSX2 [13]) was 9.66 upbm affinity estimate (log intensity, higher = more binding, comparable within an allelic series) and the binding signal (MSX2 [14]) was 9.65 upbm affinity estimate (log intensity, higher = more binding, comparable within an allelic series).

In the case of CCCCGGGG, the binding signal (ALX4 [8]) is reported as 8.16 upbm affinity estimate (log intensity, higher = more binding, comparable within an allelic series) and the binding signal (ALX4 [9]) is reported as 8.02 upbm affinity estimate (log intensity, higher = more binding, comparable within an allelic series).

In the case of GTATCATA, the binding signal (HOXA4 [16]) is reported as 10.3 upbm affinity estimate (log intensity, higher = more binding, comparable within an allelic series), the binding signal (HOXA4 [17]) is reported as 10.6 upbm affinity estimate (log intensity, higher = more binding, comparable within an allelic series) and the binding signal (HOXA4 [18]) is reported as 11 upbm affinity estimate (log intensity, higher = more binding, comparable within an allelic series).

In the case of AACGCGGC, the binding signal (HOXB6) is reported as 9.14 upbm affinity estimate (log intensity, higher = more binding, comparable within an allelic series).

For CCCCAGCG, the binding signal (MSX2 [10]) was 9.51 upbm affinity estimate (log intensity, higher = more binding, comparable within an allelic series), the binding signal (MSX2 [13]) was 9.6 upbm affinity estimate (log intensity, higher = more binding, comparable within an allelic series) and the binding signal (MSX2 [14]) was 9.52 upbm affinity estimate (log intensity, higher = more binding, comparable within an allelic series).

In the case of CTGGCCCA, the binding signal (ALX4 [8]) is reported as 8.03 upbm affinity estimate (log intensity, higher = more binding, comparable within an allelic series) and the binding signal (ALX4 [9]) is reported as 8 upbm affinity estimate (log intensity, higher = more binding, comparable within an allelic series).

In the case of AGCGCCCG, the binding signal (HOXB6) is reported as 8.92 upbm affinity estimate (log intensity, higher = more binding, comparable within an allelic series).

For ACGCCGGG, the binding signal (HOXA4 [16]) was 9.71 upbm affinity estimate (log intensity, higher = more binding, comparable within an allelic series), the binding signal (HOXA4 [17]) was 9.86 upbm affinity estimate (log intensity, higher = more binding, comparable within an allelic series) and the binding signal (HOXA4 [18]) was 9.92 upbm affinity estimate (log intensity, higher = more binding, comparable within an allelic series). The binding signal (HOXA4 [19]) was 9.88 upbm affinity estimate (log intensity, higher = more binding, comparable within an allelic series).

CGGCCACC was tested, and the binding signal (HOXA7 [1]) was 8.41 upbm affinity estimate (log intensity, higher = more binding, comparable within an allelic series) and the binding signal (HOXA7 [2]) was 8.25 upbm affinity estimate (log intensity, higher = more binding, comparable within an allelic series).

For CCGGGCGC, the binding signal (HOXA4 [16]) was 9.61 upbm affinity estimate (log intensity, higher = more binding, comparable within an allelic series), the binding signal (HOXA4 [17]) was 9.64 upbm affinity estimate (log intensity, higher = more binding, comparable within an allelic series) and the binding signal (HOXA4 [18]) was 9.56 upbm affinity estimate (log intensity, higher = more binding, comparable within an allelic series). The binding signal (HOXA4 [19]) was 9.82 upbm affinity estimate (log intensity, higher = more binding, comparable within an allelic series).
